# Paper PMC7862700, “An all-to-all approach to the identification of sequence-specific readers for epigenetic DNA modifications on cytosine”
# Assays:
# Test in all cases: DAPPL (digital affinity profiling via proximity ligation, sequencing); 10 mM Tris-HCl pH 7.5, 50 mM NaCl, 1 mM DTT, 4% glycerol, room temperature, 30 min; GST-TFs on glutathione beads, 16-mer random dsDNA library, 0.1% formaldehyde crosslink after washing; high values mean tight binding
# [1] = target: T1, FLI1 (Homo sapiens, UniProt Q01543 1-452); conditions: protein: recombinant; tags: N-terminal GST; dsDNA, one strand shown
# T1 sequence: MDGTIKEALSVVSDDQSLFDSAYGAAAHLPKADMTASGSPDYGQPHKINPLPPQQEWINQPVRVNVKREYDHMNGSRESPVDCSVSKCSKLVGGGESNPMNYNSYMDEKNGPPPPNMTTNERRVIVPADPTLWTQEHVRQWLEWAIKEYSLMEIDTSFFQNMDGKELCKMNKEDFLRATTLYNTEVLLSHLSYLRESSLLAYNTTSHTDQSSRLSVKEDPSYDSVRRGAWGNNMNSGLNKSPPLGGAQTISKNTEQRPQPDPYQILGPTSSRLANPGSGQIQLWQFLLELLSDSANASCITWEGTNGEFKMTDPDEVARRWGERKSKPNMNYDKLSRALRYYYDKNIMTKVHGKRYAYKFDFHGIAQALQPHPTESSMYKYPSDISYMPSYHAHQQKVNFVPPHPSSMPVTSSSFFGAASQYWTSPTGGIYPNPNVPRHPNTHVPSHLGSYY
# Procedure, shortened: (§1)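 The binding signal reported is, for every hexamer, its read frequency for a factor over its read frequency for the tag-only sample. Reads came from pools of yeast-expressed, GST-fused human transcription factors on glutathione beads, barcoded with DNA and mixed with that sample, which were incubated with 200 nmole of a random double-stranded 16-mer DNA library in Tris/NaCl/DTT/glycerol buffer at room temperature for 30 min. After washing, the pools were crosslinked with 0.1% formaldehyde, proximity-ligated with BsaI/T4 ligase for 1 h at 37 °C, PCR-amplified and sequenced on an Illumina NextSeq500.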
# [2] = target: T2, ELK1 (Homo sapiens, UniProt P19419 1-428); conditions: protein: recombinant; tags: N-terminal GST; dsDNA, one strand shown
# T2 sequence: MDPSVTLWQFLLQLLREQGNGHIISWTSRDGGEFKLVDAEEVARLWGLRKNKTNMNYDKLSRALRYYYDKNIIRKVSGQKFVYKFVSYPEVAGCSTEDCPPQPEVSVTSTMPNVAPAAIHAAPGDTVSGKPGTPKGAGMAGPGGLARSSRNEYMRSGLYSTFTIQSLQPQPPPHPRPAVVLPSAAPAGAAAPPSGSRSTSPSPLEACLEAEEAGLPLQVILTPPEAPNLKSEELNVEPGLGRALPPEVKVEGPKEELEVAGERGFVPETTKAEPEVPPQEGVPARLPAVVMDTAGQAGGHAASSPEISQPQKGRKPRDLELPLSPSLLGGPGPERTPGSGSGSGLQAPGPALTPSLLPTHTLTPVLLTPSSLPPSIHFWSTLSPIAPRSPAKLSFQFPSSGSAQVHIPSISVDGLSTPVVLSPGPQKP
# Procedure, shortened: as §1
# [3] = target: T3, GABPA (Homo sapiens, UniProt Q06546 1-454); conditions: protein: recombinant; tags: N-terminal GST; dsDNA, one strand shown
# T3 sequence: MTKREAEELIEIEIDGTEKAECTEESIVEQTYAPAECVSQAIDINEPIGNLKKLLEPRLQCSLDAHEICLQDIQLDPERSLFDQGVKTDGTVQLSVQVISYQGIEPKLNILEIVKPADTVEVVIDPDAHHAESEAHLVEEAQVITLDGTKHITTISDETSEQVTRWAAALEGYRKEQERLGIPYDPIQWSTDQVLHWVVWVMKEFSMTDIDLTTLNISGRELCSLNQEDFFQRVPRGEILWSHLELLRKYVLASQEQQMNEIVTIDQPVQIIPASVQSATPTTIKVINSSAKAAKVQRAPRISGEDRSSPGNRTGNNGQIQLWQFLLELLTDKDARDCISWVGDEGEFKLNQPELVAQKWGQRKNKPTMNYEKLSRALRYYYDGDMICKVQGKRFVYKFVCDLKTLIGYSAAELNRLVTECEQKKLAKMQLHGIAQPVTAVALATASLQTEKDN
# Procedure, shortened: as §1
# [4] = target: T4, ERG (Homo sapiens, UniProt P11308 1-479); conditions: protein: recombinant; tags: N-terminal GST; dsDNA, one strand shown
# T4 sequence: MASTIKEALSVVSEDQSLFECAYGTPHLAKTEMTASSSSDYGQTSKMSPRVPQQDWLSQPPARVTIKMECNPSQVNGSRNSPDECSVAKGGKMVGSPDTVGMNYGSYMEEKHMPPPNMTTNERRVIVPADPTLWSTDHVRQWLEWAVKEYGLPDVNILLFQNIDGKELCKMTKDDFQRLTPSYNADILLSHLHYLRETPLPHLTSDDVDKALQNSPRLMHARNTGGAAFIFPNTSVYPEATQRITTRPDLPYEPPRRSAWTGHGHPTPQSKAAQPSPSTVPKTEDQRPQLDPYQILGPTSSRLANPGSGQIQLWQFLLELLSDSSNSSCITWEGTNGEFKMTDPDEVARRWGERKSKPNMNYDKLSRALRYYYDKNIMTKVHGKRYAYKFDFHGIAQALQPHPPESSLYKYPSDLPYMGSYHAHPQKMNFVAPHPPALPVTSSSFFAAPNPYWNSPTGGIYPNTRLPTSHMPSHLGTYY
# Procedure, shortened: as §1
# [5] = target: ELF1 (Homo sapiens, UniProt P32519 1-619); conditions: protein: recombinant; tags: N-terminal GST; dsDNA, one strand shown
# Chain of ELF1 (P32519 whole entry): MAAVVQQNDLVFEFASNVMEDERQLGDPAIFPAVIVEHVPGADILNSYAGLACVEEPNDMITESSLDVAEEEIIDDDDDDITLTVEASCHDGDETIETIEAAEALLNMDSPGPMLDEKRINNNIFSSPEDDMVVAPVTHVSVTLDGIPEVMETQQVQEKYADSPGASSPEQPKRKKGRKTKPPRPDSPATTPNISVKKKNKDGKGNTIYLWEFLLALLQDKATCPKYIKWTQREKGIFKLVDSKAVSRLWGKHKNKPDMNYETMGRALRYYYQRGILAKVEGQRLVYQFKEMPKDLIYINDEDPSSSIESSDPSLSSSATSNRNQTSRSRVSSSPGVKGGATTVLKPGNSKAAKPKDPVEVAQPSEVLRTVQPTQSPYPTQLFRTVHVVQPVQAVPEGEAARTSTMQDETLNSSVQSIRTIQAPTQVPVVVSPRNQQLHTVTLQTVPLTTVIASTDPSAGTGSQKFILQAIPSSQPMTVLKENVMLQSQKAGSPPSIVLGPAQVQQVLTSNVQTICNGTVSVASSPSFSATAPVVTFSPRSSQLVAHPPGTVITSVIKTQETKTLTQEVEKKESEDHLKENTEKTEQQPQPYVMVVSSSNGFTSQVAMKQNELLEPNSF
# Procedure, shortened: as §1
# [6] = target: T5, EHF (Homo sapiens, UniProt Q9NZC4 1-300); conditions: protein: recombinant; tags: N-terminal GST; dsDNA, one strand shown
# T5 sequence: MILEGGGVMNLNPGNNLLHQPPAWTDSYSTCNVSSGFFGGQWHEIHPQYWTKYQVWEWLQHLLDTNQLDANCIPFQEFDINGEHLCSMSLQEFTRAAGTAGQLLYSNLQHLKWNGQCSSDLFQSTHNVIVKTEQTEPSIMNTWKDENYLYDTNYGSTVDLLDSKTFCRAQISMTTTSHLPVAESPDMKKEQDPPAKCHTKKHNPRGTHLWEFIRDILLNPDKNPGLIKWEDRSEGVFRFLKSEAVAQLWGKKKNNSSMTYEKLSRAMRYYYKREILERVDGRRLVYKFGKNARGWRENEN
# Procedure, shortened: as §1
# [7] = target: SPI1 (Homo sapiens, UniProt P17947 1-270); conditions: protein: recombinant; tags: N-terminal GST; dsDNA, one strand shown
# Procedure, shortened: as §1
# [8] = target: SPIB (Homo sapiens, UniProt Q01892 1-262); conditions: protein: recombinant; tags: N-terminal GST; dsDNA, one strand shown
# Chain of SPIB (Q01892 whole entry): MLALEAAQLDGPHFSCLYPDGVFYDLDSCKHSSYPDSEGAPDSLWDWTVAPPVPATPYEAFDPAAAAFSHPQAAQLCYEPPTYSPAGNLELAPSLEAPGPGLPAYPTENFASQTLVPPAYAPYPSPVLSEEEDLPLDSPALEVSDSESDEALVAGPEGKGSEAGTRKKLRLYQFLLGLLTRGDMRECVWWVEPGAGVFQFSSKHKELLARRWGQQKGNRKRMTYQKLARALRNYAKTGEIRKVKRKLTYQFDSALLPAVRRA
# Procedure, shortened: as §1
# [9] = target: T6, ELK3 (Homo sapiens, UniProt P41970 1-407); conditions: protein: recombinant; tags: N-terminal GST; dsDNA, one strand shown
# T6 sequence: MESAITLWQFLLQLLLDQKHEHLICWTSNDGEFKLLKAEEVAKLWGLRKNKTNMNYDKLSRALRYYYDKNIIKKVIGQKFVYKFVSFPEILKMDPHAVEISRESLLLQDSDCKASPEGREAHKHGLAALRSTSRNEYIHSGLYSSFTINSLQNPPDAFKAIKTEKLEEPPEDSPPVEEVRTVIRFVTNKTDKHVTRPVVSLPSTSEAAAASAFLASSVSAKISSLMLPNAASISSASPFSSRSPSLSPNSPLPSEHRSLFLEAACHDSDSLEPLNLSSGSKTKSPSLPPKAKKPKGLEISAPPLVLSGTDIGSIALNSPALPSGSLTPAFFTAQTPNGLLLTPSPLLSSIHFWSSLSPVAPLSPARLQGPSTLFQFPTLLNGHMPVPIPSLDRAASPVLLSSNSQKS
# Procedure, shortened: as §1
# [10] = target: T7, FEV (Homo sapiens, UniProt Q99581 1-238); conditions: protein: recombinant; tags: N-terminal GST; dsDNA, one strand shown
# T7 sequence: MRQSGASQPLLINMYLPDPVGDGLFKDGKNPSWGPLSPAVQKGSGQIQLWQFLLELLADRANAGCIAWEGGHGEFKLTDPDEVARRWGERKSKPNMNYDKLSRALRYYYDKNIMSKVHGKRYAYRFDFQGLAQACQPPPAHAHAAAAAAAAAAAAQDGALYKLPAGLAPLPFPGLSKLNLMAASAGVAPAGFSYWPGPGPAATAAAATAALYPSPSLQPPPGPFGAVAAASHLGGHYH
# Procedure, shortened: as §1
# [11] = target: ETV5 (Homo sapiens, UniProt P41161 1-510); conditions: protein: recombinant; tags: N-terminal GST; dsDNA, one strand shown
# Chain of ETV5 (P41161 whole entry): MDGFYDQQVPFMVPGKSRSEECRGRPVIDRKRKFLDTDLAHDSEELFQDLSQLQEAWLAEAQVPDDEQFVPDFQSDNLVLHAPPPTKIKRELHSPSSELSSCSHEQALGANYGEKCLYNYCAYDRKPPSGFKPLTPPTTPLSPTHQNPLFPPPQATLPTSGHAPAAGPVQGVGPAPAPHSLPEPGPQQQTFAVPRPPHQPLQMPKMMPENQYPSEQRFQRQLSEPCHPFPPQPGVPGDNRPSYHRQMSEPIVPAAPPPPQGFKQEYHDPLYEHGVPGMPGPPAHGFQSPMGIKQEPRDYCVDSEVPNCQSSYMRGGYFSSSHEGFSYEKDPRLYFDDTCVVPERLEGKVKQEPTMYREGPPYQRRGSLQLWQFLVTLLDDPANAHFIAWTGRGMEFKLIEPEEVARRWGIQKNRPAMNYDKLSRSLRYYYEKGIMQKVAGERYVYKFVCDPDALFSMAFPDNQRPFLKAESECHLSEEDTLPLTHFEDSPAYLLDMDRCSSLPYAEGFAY
# Procedure, shortened: as §1
# [12] = target: HSF1 (Homo sapiens, UniProt Q00613 1-529); conditions: protein: recombinant; tags: N-terminal GST; chain copies: 3; dsDNA, one strand shown
# Chain of HSF1 (Q00613 whole entry): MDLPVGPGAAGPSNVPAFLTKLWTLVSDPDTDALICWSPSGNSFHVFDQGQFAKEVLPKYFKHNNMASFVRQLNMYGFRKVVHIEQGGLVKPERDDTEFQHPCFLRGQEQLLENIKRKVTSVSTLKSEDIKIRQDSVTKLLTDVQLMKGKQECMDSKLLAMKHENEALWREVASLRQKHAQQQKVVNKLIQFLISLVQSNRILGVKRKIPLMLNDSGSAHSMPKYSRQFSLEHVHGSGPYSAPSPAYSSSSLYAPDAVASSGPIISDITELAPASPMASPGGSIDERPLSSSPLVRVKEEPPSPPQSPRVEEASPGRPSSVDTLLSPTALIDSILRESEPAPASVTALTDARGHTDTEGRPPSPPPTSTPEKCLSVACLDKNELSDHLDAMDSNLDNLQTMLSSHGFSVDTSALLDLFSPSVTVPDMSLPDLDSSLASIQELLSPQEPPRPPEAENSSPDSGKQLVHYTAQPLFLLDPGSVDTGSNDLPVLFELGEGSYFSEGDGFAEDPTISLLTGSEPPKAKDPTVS
# Procedure, shortened: as §1
# [13] = target: T8, SPIC (Homo sapiens, UniProt Q8N5J4 1-248); conditions: protein: recombinant; tags: N-terminal GST; dsDNA, one strand shown
# T8 sequence: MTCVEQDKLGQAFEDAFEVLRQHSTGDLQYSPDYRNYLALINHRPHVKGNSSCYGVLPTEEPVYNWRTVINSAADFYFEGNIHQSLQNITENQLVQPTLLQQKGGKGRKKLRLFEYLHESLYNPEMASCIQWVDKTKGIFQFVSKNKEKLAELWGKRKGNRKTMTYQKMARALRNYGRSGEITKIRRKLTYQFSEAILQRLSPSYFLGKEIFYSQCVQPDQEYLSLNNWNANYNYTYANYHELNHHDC
# Procedure, shortened: as §1
# [14] = target: ELF4 (Homo sapiens, UniProt Q99607 1-663); conditions: protein: recombinant; tags: N-terminal GST; dsDNA, one strand shown
# Chain of ELF4 (Q99607 whole entry): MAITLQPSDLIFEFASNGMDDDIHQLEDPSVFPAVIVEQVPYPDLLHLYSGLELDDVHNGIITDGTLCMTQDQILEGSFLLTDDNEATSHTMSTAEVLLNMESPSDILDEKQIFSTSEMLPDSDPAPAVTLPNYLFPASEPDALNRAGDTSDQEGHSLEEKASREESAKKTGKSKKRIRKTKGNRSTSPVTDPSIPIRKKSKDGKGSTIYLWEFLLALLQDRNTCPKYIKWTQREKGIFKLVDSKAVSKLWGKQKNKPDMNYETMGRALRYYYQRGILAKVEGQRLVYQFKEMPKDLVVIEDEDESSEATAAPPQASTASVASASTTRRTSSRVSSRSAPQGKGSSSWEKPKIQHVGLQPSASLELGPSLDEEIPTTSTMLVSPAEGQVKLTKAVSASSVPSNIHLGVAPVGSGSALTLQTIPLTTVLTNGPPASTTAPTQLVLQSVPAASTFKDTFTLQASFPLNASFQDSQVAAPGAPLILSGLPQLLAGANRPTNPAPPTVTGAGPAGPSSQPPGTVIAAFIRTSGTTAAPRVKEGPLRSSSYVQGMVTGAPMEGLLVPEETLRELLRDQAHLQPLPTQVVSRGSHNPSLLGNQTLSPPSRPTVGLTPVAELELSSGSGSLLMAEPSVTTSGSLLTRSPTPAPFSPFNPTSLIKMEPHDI
# Procedure, shortened: as §1
# [15] = target: T9, ELK4 (Homo sapiens, UniProt P28324-2 1-405); conditions: protein: recombinant; tags: N-terminal GST; dsDNA, one strand shown
# T9 sequence: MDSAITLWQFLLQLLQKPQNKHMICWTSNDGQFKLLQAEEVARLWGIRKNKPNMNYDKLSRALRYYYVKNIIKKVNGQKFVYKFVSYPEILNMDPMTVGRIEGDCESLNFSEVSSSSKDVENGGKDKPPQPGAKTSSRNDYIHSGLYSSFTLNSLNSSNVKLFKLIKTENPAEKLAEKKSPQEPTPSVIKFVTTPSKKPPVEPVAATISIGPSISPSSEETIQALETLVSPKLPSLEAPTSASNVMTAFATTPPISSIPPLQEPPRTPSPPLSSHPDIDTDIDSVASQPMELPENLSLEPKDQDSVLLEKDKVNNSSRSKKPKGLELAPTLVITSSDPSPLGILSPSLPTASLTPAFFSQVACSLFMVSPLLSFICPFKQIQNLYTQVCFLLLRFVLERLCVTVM
# Procedure, shortened: as §1
# [16] = target: T10, ETV2 (Homo sapiens, UniProt O00321 1-342); conditions: protein: recombinant; tags: N-terminal GST; dsDNA, one strand shown
# T10 sequence: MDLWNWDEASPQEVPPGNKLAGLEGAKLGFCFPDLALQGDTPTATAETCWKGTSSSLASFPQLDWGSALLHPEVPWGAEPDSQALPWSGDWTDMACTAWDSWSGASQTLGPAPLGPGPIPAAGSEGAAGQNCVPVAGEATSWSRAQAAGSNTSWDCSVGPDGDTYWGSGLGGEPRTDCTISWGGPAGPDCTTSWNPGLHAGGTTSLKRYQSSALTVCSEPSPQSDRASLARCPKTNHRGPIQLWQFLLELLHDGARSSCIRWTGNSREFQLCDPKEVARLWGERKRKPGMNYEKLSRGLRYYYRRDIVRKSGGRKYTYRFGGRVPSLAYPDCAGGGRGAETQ
# Procedure, shortened: as §1
# [17] = target: T11, ELF3 (Homo sapiens, UniProt P78545 1-371); conditions: protein: recombinant; tags: N-terminal GST; dsDNA, one strand shown
# T11 sequence: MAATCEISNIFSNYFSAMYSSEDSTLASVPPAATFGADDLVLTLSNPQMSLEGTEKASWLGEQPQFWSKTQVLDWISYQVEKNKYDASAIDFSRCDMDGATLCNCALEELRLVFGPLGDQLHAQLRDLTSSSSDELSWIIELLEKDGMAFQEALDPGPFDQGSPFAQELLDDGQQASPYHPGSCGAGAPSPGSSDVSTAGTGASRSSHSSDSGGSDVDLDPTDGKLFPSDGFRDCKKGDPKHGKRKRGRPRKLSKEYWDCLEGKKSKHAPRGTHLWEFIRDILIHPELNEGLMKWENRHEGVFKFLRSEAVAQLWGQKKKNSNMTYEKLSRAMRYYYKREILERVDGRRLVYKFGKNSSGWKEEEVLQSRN
# Procedure, shortened: as §1
# [18] = target: ETV1 (Homo sapiens, UniProt P50549 1-477); conditions: protein: recombinant; tags: N-terminal GST; dsDNA, one strand shown
# Chain of ETV1 (P50549 whole entry): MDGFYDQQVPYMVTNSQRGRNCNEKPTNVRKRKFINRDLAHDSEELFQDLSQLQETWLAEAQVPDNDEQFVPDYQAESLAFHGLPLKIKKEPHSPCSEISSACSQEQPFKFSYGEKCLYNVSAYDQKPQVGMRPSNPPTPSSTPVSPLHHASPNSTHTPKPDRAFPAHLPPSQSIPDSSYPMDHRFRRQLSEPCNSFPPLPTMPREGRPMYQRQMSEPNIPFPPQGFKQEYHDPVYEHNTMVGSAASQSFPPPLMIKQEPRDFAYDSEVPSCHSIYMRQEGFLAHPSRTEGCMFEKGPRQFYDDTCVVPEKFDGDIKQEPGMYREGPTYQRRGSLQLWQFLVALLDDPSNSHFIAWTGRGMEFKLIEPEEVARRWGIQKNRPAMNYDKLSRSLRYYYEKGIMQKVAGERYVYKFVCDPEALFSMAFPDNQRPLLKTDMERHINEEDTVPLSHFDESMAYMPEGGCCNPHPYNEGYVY
# Procedure, shortened: as §1
sequence,measurement,setting,value
TCTGTC,binding signal,[1],"1.16 fold enrichment (6-mer frequency, TF over GST control)"
same,binding signal,[2],"1.13 fold enrichment (6-mer frequency, TF over GST control)"
same,binding signal,[3],"1.16 fold enrichment (6-mer frequency, TF over GST control)"
same,binding signal,[4],"1.17 fold enrichment (6-mer frequency, TF over GST control)"
same,binding signal,[5],"1.12 fold enrichment (6-mer frequency, TF over GST control)"
same,binding signal,[6],"1.14 fold enrichment (6-mer frequency, TF over GST control)"
same,binding signal,[7],"1.1 fold enrichment (6-mer frequency, TF over GST control)"
same,binding signal,[8],"1.05 fold enrichment (6-mer frequency, TF over GST control)"
same,binding signal,[9],"1.17 fold enrichment (6-mer frequency, TF over GST control)"
same,binding signal,[10],"1.13 fold enrichment (6-mer frequency, TF over GST control)"
same,binding signal,[11],"1.18 fold enrichment (6-mer frequency, TF over GST control)"
same,binding signal,[12],"1.07 fold enrichment (6-mer frequency, TF over GST control)"
same,binding signal,[13],"1.3 fold enrichment (6-mer frequency, TF over GST control)"
same,binding signal,[14],"1.13 fold enrichment (6-mer frequency, TF over GST control)"
same,binding signal,[15],"1.27 fold enrichment (6-mer frequency, TF over GST control)"
same,binding signal,[16],"1.19 fold enrichment (6-mer frequency, TF over GST control)"
same,binding signal,[17],"1.19 fold enrichment (6-mer frequency, TF over GST control)"
same,binding signal,[18],"1.23 fold enrichment (6-mer frequency, TF over GST control)"
